This note sets out measurements from PubChem BioAssay AID686978 (National Center for Advancing Translational Sciences (NCATS), 2013).

The campaign covered roughly 420,000 compounds. About 64,000 (15%) were called active. Not shown: some 27% with an inconclusive outcome. Calls follow the shape of the dose curve; as a rule, active = well fitted inhibition curve with a large enough effect; inconclusive = small, poorly fitted or top-dose-only effect; inactive = flat fitted curve, though single readings scatter. The list is a sample of the results. Entries that show only a call come without a potency.
Potency is read from the fitted curve at half-maximal effect.

This test is described as follows: qHTS for Inhibitors of human tyrosyl-DNA phosphodiesterase 1 (TDP1): qHTS in cells in absence of CPT. Also: nearly all actives have a fitted effect of over 55% in size. The following applies: DT40 Tdp1-/- hTDP1 cells, no CPT, ATP luminescence, 48 h; activity change, negative = growth inhibition: at 46.2 µM (top of the series). The essentials: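 A cellular qHTS used chicken DT40 cells lacking endogenous Tdp1 but carrying stably transfected human TDP1. Compounds were applied without camptothecin, and cell growth kinetics were judged by ATP-dependent luminescence after ≥48 hr.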
Background: In qHTS, concentration-response curves come from the screen itself.
In the case of `COc1cc(OC)cc(C(=O)Nc2ccc(S(=O)(=O)Nc3cc(C)on3)cc2)c1`, the Potency result was “inactive”.
Consider `CCc1nc2cccnc2n1-c1ccc(C(=O)O)cc1`, for which the Potency entry is “inactive”.
The same measure, in the same setting: the value for `CN(C)CCNC(=O)c1ccc(Cl)c2cc3ccccc3nc12` was 0.146 µM (active); that for `O=C(CC1N=C2c3ccccc3N=C(SCc3cccc(Cl)c3)N2C1=O)NCc1ccc2c(c1)OCO2` (centres undefined) was 20.6 µM (active); that for `Cc1nn(C)cc1C(=O)Nc1ccccc1Br` was “inactive”.
As for `Cc1csc(-c2coc3cc(O[C@@H]4O[C@H](CO)[C@@H](O)[C@@H](O)[C@H]4O)ccc3c2=O)n1`, the activity change, negative = growth inhibition was 1.27% [at 9.04 µM] (inactive).
As for `Cc1ccc(S(=O)(=O)N2CCN(CC(=O)N/N=C/c3ccc(Br)s3)CC2)cc1`, the Potency was 14.6 µM (active).
Same read-out and setting: the value for `CC(C)(C)C1CCC(=NNC(=O)c2ccc(Br)o2)CC1` (centres undefined) was “inactive”; that for `CC(C)N1C(=O)c2ccccc2NC(=O)C1C(=O)NCc1cccs1` (centres undefined) was “inactive”; that for `O=C(CCNC(=O)c1ccc([N+](=O)[O-])cc1)NC1CCCCC1` was “inactive”.
Turning to `CN=C1S/C(=C\c2c(OC)cc(OC)cc2OC)C(=O)N1C`, the Potency entry is “inactive”.
For the compound `O=C(CN1CCN(S(=O)(=O)c2cccc(Cl)c2)CC1)N1CCCCC1`, the Potency entry was “inactive”.
Same read-out and setting: the value for `CCn1cc(C(=O)N(C)Cc2ccccc2)c(=O)c2cc(S(=O)(=O)N3CCCCCC3)ccc21` was “inactive”; that for `O=C(NCCC1CCCCN1S(=O)(=O)c1ccc(F)cc1)C(=O)NC1CC1` (centres undefined) was “inactive”.
Still for that read-out and setting: in the case of `O=C(c1cc(-c2cccc(O)c2)on1)N1CCc2ccccc2C1` it was “inactive”; in that of `COc1cccc(/C=C2\SC(=N)N(c3ccc(F)cc3)C2=O)c1`, “inactive”.
The same measure, in the same setting: in the case of `COc1cccc(-c2ccc3c(c2)S(=O)(=O)c2cccc(C(=O)O)c2C3=O)c1OC` it was “inactive”.
With `Cc1cc(C)c(NC(=O)CS(=O)CC(=O)Nc2cccnc2)c(C)c1` (centres undefined), the Potency entry is “inactive”.
Consider `CCOC(=O)Cn1c(=O)oc2cc(S(=O)(=O)NCC3CCCO3)ccc21` (centres undefined), for which the Potency result is “inactive”.
Still for that read-out and setting: the value for `COc1ccc(Oc2ncc3nc(C)c(=O)n(-c4ccccc4)c3n2)cc1` was “inactive”; that for `CCOc1ccc(NC(=O)Cn2c(=O)n(CCCC(=O)NCc3ccc4c(c3)OCO4)c(=O)c3ccccc32)cc1` was “inactive”; that for `Cc1ccnc(NC(=O)C2CCN(S(=O)(=O)c3c(C)c(C)cc(C)c3C)CC2)c1` was “inactive”.
Still for that read-out and setting: the value for `CCCCc1nnc(NC(=O)CS(=O)(=O)Cc2ccccc2)s1` was “inactive”; that for `O=C(CCSCc1ccccc1F)N1CCN(c2ccc(Cl)cc2)CC1` was 18.4 µM (active).
As for `CCc1cccc(CC)c1NC(=S)NCc1ccc2[nH]c(C)cc2c1`, the Potency is 18.4 µM (active).
Consider `CCC(C)C1(C2CCCC2)NC(=O)NC1=O` (centres undefined), for which the Potency entry was “inactive”.
For `CCCn1c(SCC(=O)c2ccc3c(c2)OCCO3)nnc1C(C)C`, the Potency was 20.6 µM (active).
As to `COc1ccc(-c2c(NC(=O)c3ccco3)oc3ccc(Cl)cc3c2=O)cc1`, the Potency result is “inactive”.
As to `CC(C)Oc1ccc(C(CC(=O)N2CCOCC2)C(C)C)cc1` (centres undefined), the Potency result is “inactive”.
Same read-out and setting: the value for `C[C@H]1CN([C@@H](C)CO)C(=O)CCCn2cc(nn2)CO[C@@H]1CN(C)S(=O)(=O)c1ccc(-n2cccn2)cc1` was “inactive”; that for `Cc1ccc(-c2nn(-c3ccccc3)cc2C(=O)NC2CCC(O)CC2)cc1` (centres undefined) was “inactive”; that for `CCc1c(O)cc2n(c1=O)-c1ccccc1C2(C)C` was “inactive”.
In the case of `O=S(=O)(Nc1n[nH]c(C(F)(F)F)n1)c1ccccc1`, the Potency result was “inactive”.
Same read-out and setting: in the case of `COc1ccc(N2CCN(C3CC(=O)N(c4ccc5c(c4)OCCO5)C3=O)CC2)cc1` (centres undefined) it was “inactive”.
On the same count and under the same terms, the value for `O=c1nc(N/N=C/c2ccco2)cn[nH]1` was “inactive”; that for `COc1cc(C2C(C(=O)Nc3ccccc3OC)=C(C)Nc3ncnn32)ccc1O` (centres undefined) was “inactive”; that for `CS(=O)(=O)Nc1ccccc1C(=O)OCC(=O)NC1CC1` was “inactive”.
`Cc1cc(C)cc(NC(=O)Cn2cnc3c(nnn3Cc3ccc(F)cc3)c2=O)c1`: the Potency entry is “inactive”.
Still for that read-out and setting: in the case of `COc1ccc(-c2nn(-c3ccccc3)cc2/C=N/Nc2ccccn2)cc1OC` it was 5.8 µM (active).
Regarding `COc1ccc(S(=O)(=O)NC2(C(F)(F)F)N=C3SCCN3C2=O)cc1` (centres undefined), the Potency result was “inactive”.
Same read-out and setting: the value for `O=C(NC1CCCC1)C1CC(=O)N(c2ccc(F)cc2)C1` (centres undefined) was “inactive”.
For `CC(Cc1cccs1)NC(=O)NC1CCCCC1` (centres undefined), the Potency entry is “inactive”.
Still for that read-out and setting: the value for `CC(/C=N/NC(=O)c1cc(-c2ccc3ccccc3c2)n[nH]1)=C\c1ccco1` was 23.1 µM (active); that for `Cc1noc(C)c1-c1cc(NCc2cccnc2)ncn1` was “inactive”; that for `CS(=O)(=O)N1CCCC(C(=O)N2CCOCC2)C1` (centres undefined) was “inactive”.
Turning to `CCN(CC)S(=O)(=O)c1ccc(C(=O)N2CCN(C3=NS(=O)(=O)c4ccccc43)CC2)cc1`, the Potency entry was “inactive”.
Still for that read-out and setting: in the case of `O=C(N/N=C/c1c[nH]c2ccccc12)c1ccccc1O` it was “inactive”; in that of `CCCC(=O)N1CCC1(C)C(=O)NS(=O)(=O)c1ccc(Cl)cc1` (centres undefined), “inactive”.
Same read-out and setting: in the case of `Cc1cc(C)c(/C=C2\C(=O)Nc3ccccc32)[nH]1` it was “inactive”; in that of `O=C(CSC1=Nc2ccccc2C2=NC(CC(=O)NCc3ccco3)C(=O)N12)NCc1ccco1` (centres undefined), “inactive”; in that of `O=C(COC(=O)c1cccnc1Cl)NC(=O)NC1CCCCC1`, “inactive”.
The same measure, in the same setting: the value for `CCc1cccc(NC(=O)c2cnc(N3CCOCC3)c3ccccc23)c1` was 11.6 µM (active); that for `Cc1ccc2nsnc2c1S(=O)(=O)N1CCCC1C(=O)O` (centres undefined) was “inactive”.
`Cc1cccc(N(Cc2ccccc2)C(=O)c2cc(S(=O)(=O)N3CCOCC3)ccc2F)c1`: the Potency was 18.4 µM (active).
Still for that read-out and setting: the value for `COc1ccc(Cn2c(=O)c3oc4ccccc4c3n(CC(=O)Nc3ccc(F)cc3F)c2=O)cc1` was “inactive”; that for `O=C(NC1CCCC1)C(c1ccc(Cl)cc1)N(C(=O)c1csnn1)C1CC1` (centres undefined) was “inactive”; that for `O=C(CNC(=O)c1ccc(F)cc1)c1ccccc1` was “inactive”.
Same read-out and setting: the value for `Cc1ccc2c(c1)C1CN(C)CCC1N2C(=O)c1ccccc1NS(=O)(=O)c1ccc(F)cc1C` (centres undefined) was “inactive”; that for `COc1ccc(-n2nc3c(N4CCC(C(=O)NCc5ccccc5)CC4)nnc(C)c3c2C)cc1` was “inactive”; that for `O=C(O)CCCCCCCCc1cn(CN2C(=O)c3ccccc3C2=O)nn1` was “inactive”.
The same measure, in the same setting: the value for `O=C(COC(=O)C1CCN(S(=O)(=O)c2ccc3c(c2)OCCO3)CC1)Nc1ccccc1OC(F)F` was “inactive”; that for `CC(C)(C)c1ccc(C(=O)NCCn2c(N)c(C#N)c3nc4ccccc4nc32)cc1` was 29.1 µM (active).
As to `COc1ccc(-n2cnnc2SCC(=O)Nc2cccc(S(N)(=O)=O)c2)cc1`, the Potency result was “inactive”.
Still for that read-out and setting: the value for `COc1ccc2occ(C(=O)c3ccc(N=C(C)N(C)C)cc3)c2c1` was 23.1 µM (active).
The same measure, in the same setting: in the case of `COc1ccc(CCn2c(=N)c(C(=O)NCC3CCCO3)cc3c(=O)n4cccc(C)c4nc32)cc1OC` (centres undefined) it was 0.517 µM (active); in that of `CC1CCCCC1NC(=O)CSc1nnc(-c2ccncc2)n1CCCN(C)C` (centres undefined), “inactive”.
Regarding `COc1ccc(-c2cc(C(F)(F)F)nc(SCC(=O)Nc3ccc4c(c3)OCO4)n2)cc1OC`, the Potency entry is “inactive”.
Same read-out and setting: in the case of `CSc1ccccc1NC(=O)CN(C)CC(=O)Nc1cccc(Br)c1` it was 23.1 µM (active); in that of `Cc1ccc(NC(=O)Cn2nnc(C(=O)NCc3ccco3)c2N)c(C)c1`, “inactive”.
